# Test system: VDR:RXRa (NR concentration 270 nM, RXRa partner concentration 90 nM)
# Assay: PBM binding z-score (relative to random genomic background probes); higher = stronger binding; sequences stand for … in GC…GCGATTGACAGCGTAGAATGAAGG
# Method: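 Protein-binding microarray (Agilent 4x180K custom design, double-stranded 60-nt probes: 5' GC cap, 34-nt variable region, 24-nt constant primer region; full probe sequence given). Purified or IVT nuclear receptor:RXRα heterodimers (3:1 NR:RXRα, mostly 270:90 nM) or homodimers were incubated for 1 h in PBS with 2% milk and no ligand, then detected with Alexa488 antibodies. Fluorescence from o1-orientation probes (~5 replicates averaged) was converted to z-scores against 500 random hg19 background probes. Variable regions are seed direct-repeat (DR0–DR5) sites, all their single-nucleotide variants and half-site ablations.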
row,Sequence,PBM binding z-score
1,ATCGAAAGGTCGAAGAGGTGAGTATACACCGTTT,4.47
2,TCATATAGGTAAATGGTGAAAGTCGGTGTGGTAA,0.561
3,TTACCAAGGTTAGCTGAGGTCGTTGATCCAACTC,5.09
4,TCGAGTAGGTTACCAATGGCGCATTCAGCTTTCT,0.111
5,ACACACAGGTGAGTGAAGGTAACTCAGCTGGACG,-0.0221
6,ATCTCTAGGTAAAAGGTCAGTGAATCCCGAGGAT,2.51
7,TCTGCTAGGTCAGTTGGTCGGCTAACGAGCTGCC,0.0498
8,TCATATGGGTAAAGGTGAAAGTCGAACGATATGA,0.608
9,CCGACTGGGGCATAAGGTTACCAAAAGCCAGCCC,0.198
10,CCTATTAGTTGACCATAAGGGAAACCGAAGCTCG,0.226
11,CTCGAAATGTCGTGCTCAGGTGAGTATACCAAAC,0.0153
12,GCTGCTAGGTCAACTGATGGGCAGCTAAAGCTCG,1.09
13,TAGCCTAGGTCATTCAGGGGCCCGTATAGAAAGC,2.51
14,GCAGACAGGTGAAGCGCAGGTAACTCAGGGTGGC,-0.67
15,GTACCAAGGTGAATAGGCCGTTGATGAGTAGGCG,-0.0408
16,AGTCAAAGTTCATCTAGGTGACGTAAGATATGCT,4.96
17,GCAACGAGGGCATTCGAGTTGATAGCATGGCGAT,3.57
18,TCATATAGGTAAAGGTGAAATTCGAACGATATGA,1.03
19,TCTTGTAGATCAGCAGGTCAAGAAAGCTGGCCAA,1.17
20,CGTCAAAGTTGAACTAAGGTAACGTAAAGCACGC,1.43

row,Sequence,PBM binding z-score
1,CCGACTGGGGCATAAGGTTACCATAAGCCAGCCC,-0.0909
2,CGTCCAAGGTCAGCAGGTCCGTGAAAGCGACGTG,6
3,ATCTCTGGGTAAAAGTTCAGTGAATCCCGAGGAT,1.25
4,AGAACGAGGGCAATGAGTTGATCGCACGGGTGGC,5.13
5,CATACAGGTTCAGCTAGGCCAGAGTAGGGACGGC,1.99
6,ATATGTAGGTGAGCTGGGGTCATTCAGACTAGGC,5.66
7,TCAGAGAGGTGAAGGTAACTCAGGTACGCAGTCG,0.999
8,CCTACTGGACCATCAGGTCATTGATATCAACGTT,2.24
9,TCTTGCAGATCAGCAGGTTAAGAAAGCTGGCCAA,-0.0921
10,ATATGTAGGTTAGATCCGGGTCATTCAGGCTATG,3.5
11,ATCTCTAGGTAAAAGTTCTGTGAATCCCGAGGAT,-0.0345
12,CCAGACAGGTGAGAAAGTAACTCAGCCTCGATTA,0.0167
13,GCTTGTAAATCAAGGTTAAGAAAGACTAAGCTAA,0.379
14,GCTGCTAGGTCATCTGATGGTCAGCTAAAGCTCG,1.98
15,ATCGAAAGGCCGAAGGTGAGTATACCCACCCGAA,-0.338
16,CCTCGGAGGACATCAGGAGGTCAGAGCTGCCAGA,1.99
17,GCGACCGGGGCATCAGCAGGTTACCATAACTTAA,0.435
18,CCTCGGAAGACAACAGGAGGTCAGAGCTGCCAGA,1.5
19,TCATATAGGTAAAGGTAAAAGTCGAACGATATGA,0.657
20,ACAGACAGGTGATGACGGTAACTCAGGCTATCAT,-0.308

# From the supplement of paper PMC6555819
